The record followed here is PubChem BioAssay.

Molecules are shown by their SMILES. Records with an inconclusive call do not appear. Active and inactive are the calls of the source. Rule as the data show it, unless noted: active = inhibition above about 30%; inactive = the rest.

As usually defined, the viability is a read-out of living cells in per cent, often relative to untreated cells. As usually defined, the inhibition is the change of the read-out against control, counted positive when it falls.

Assay [1] is described as follows: HUVEC growth inhibition – cell-based, human, primary screen (AID 575;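 active = viability at or below 30% in both replicate assays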;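 also: 100% = median of untreated cell wells with 0.1% DMSO on each plate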). As to conditions: HUVEC proliferation, CellTiter-Glo luminescence, 72 h; at 10 µM; stronger effect = lower value. Background: Cellular ATP, detected with luciferase, serves as a proxy for viable cell number.
The nature of assay [2]: reversal of MRP1-mediated doxorubicin resistance, pilot screen, H69AR cells, doxorubicin co-treatment (AID 601;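 active = viability loss from added drug above about 55%, and viability with drug at most 40%, in both replicates, limit read from the data, passing the limit was not always enough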). As to conditions: CellTiter-Glo, 72 h, at 10 µM; for differential viability (reversal): stronger effect = higher value.
A short description of assay [3]: 384-well plate pilot, post-Golgi transport modulator project, inhibition of yeast transport mutant growth (AID 636; in the data active = inhibition above about 31%). As to conditions: absorbance 615 nm, about 18 h, stronger effect = higher value.
The nature of assay [4]: growth suppression of yeast trafficking mutant, preliminary HTS, modulators of trafficking downstream of Golgi apparatus project, 1536-format plate, OD 615 nm (AID 637). The settings on record: yeast transport mutant growth, absorbance 615 nm, 18 h; stronger effect = higher value.
Assay [5] in a line: growth inhibitors of H69AR lung tumor, primary screen, human, duplicate replicates (AID 580;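 active = viability at or under a set limit in both replicates, limit being median viability minus 3 SD, cut at about 48% in these data, passing the limit was not always enough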;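 also: 100% = mean luminescence of untreated wells and 0% = no signal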). As to conditions: H69AR lung tumor cells viability, ATP luminescence, 72 h; at 10 µM; stronger effect = lower value.
Assay [6] can be described thus: OD615 S. cerevisiae growth inhibition, permissive medium, pilot counter-assay, permissive growth control for S. cerevisiae lifespan shortening project (AID 705;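 active = growth inhibition above 25% in both replicates, a cutoff set 3 SD above the mean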). The settings on record: OD615, 24 h, at 10 µM, stronger effect = higher value.
The nature of assay [7]: Restrictive medium S. cerevisiae growth inhibition, OD615, pilot screen of yeast lifespan reduction project, restrictive growth control (AID 706;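 active = growth inhibition above a set limit, 3 SD over mean compound inhibition, in both replicates, cut at about 43% in these data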;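 also: modified DeaD lifespan yeast strain shifted to restrictive glucose medium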). As to conditions: OD615, 48 h, at 10 µM, stronger effect = higher value.
Assay [8] can be described thus: viability gain of MRP-1-high H69AR cells under doxorubicin, pilot screen, MRP-1 activator project, CellTiter-Glo, duplicate (AID 807;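 active = viability increase at or above a cutoff of the median across tested compounds plus 3 SD, cut at about 8.5% in these data, passing the limit was not always enough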;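 also: compound pretreatment 18-22 h then 72 h combined with doxorubicin; 0% = doxorubicin alone and 100% = vehicle without doxorubicin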). As to conditions: H69AR viability with doxorubicin, CellTiter-Glo luminescence; at 10 µM; stronger effect = higher value.
The nature of assay [9]: growth suppression of beta-catenin knockout HCT116, pilot screen, human colon tumor cells (AID 823;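 active = cell viability at or below a set limit in both duplicate runs, the limit being the all-compound median minus 4 SD, cut at about 23% in these data, passing the limit was not always enough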;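 also: 0% = wells killed by 20 µM Hyamine and 100% = untreated DMSO cell wells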). The settings on record: CellTiter-Glo, 60 h, at 10 µM, stronger effect = lower value.
Assay [10] can be described thus: growth suppression of PTEN-deleted HCT116, pilot screen, cell-based, HCT116 clonal line, CellTiter-Glo (AID 824;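 active = viability at or below 27.92% in each of two runs, the all-compound median minus 4 SD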;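 also: 0% = 20 µM Hyamine control and 100% = vehicle cell control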). The settings on record: 60 h, at 10 µM, stronger effect = lower value.
A short description of assay [11]: inhibitors of the yeast RAM network, pilot screen, dse1pr::URA3 reporter, 5-FOA selection (AID 869;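 active = inhibition over a set limit, the all-compound mean plus 3 SD, in both replicate runs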;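 also: 0% = DMSO wells with no growth and 100% = 10 µM 1-NA-PP1 with full growth; RAM network block rescues cells from 5-FOA so hits raise OD615 growth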). The settings on record: S. cerevisiae dse1pr::URA3 5-FOA growth, OD615, 2 d; at 10 µM; stronger effect = higher value; strain carries analog-sensitive mutant Cbk1 kinase.
Where [12] appears, read: H69AR cells + 2 uM doxorubicin, measured here: viability with 2 uM doxorubicin, stronger effect = lower value.
Setting [13] is: H69AR cells, compound alone cytotoxicity.

As to `COc1cc(-n2nc(C)c3c2OC(N)=C(C#N)C3c2ccccc2)c(Cl)c(Br)c1O` (configuration not stated), the figures for the viability in assay [1], in [2] (setting [12]) and in [2] (setting [13]) were 50% (inactive), 68% and 69.5%, respectively. Besides, the differential viability (reversal) in assay [2] (H69AR cells + 2 uM doxorubicin) is 1.54% (inactive). The inhibition in assay [3] is -6.4% (inactive); in assay [4], -4.6% (inactive).

`COc1cccc2c1C(=O)c1c(O)c3c(c(O)c1C2=O)C[C@@](O)(C(C)=O)C[C@@H]3O[C@H]1C[C@H](N)[C@H](O)[C@H](C)O1`: in assay [1], the viability was 5.46% (active). In addition, the inhibition in assay [3] is -2.73% (inactive); in assay [4], -0.17% (inactive).

With `O=S(=O)(Cc1ccc(Cl)cc1)Nc1ccc2c(c1)OCO2`, the results for the viability in [5], in [2] (setting [12]) and in assay [2] (setting [13]) were 104% (inactive), 86.8% and 104%, respectively. For the same molecule, the differential viability (reversal) in assay [2] (H69AR cells + 2 uM doxorubicin) was 17.3% (inactive). Moreover, the inhibition in [3] is -0.53% (inactive); in assay [4] it was 4.29% (inactive).

Consider `CCCn1c(N2CCN(CC(=O)NCc3cccs3)CC2)nc2ccccc21`, for which the results for the viability in assay [1], in assay [2] (setting [12]) and in assay [2] (setting [13]) were 97.6% (inactive), 60.4% and 59.9%, respectively. Further, the differential viability (reversal) in assay [2] (H69AR cells + 2 uM doxorubicin) was -0.505% (inactive). The inhibition in assay [3] is -4.47% (inactive); in assay [4], 6.03% (inactive).

For `Oc1ccc(Nc2nc(-c3ccc(O)cc3)cs2)cc1`, the viability in assay [5] was 58.4% (inactive); in assay [2] (setting [12]), 88.1%; in [2] (setting [13]), 58.4%. Besides, the differential viability (reversal) in assay [2] (H69AR cells + 2 uM doxorubicin) was -29.7% (inactive). In addition, the inhibition was -8.13% (inactive) in assay [3] and -4.13% (inactive) in assay [4].

Take `Nc1nc(Cl)nc2c1ncn2[C@@H]1O[C@H](CO)[C@@H](O)[C@H]1O`: the viability was 3.95% (active) in [1], 74.6% in assay [2] (setting [12]) and 50.3% in assay [2] (setting [13]). In addition, in assay [2] (H69AR cells + 2 uM doxorubicin), the differential viability (reversal) was -24.3% (inactive). Also, the values for the inhibition in [3] and in [4] were -1.43% (inactive) and 1% (inactive), respectively.

For the molecule `CCNc1nc(NC(C)C)nc(N(C#N)CCOc2ccc(Cl)cc2Cl)n1`, the viability is 48.8% (inactive) in [1], 33.2% in assay [2] (setting [12]) and 53.6% in [2] (setting [13]). Also, the differential viability (reversal) in assay [2] (H69AR cells + 2 uM doxorubicin) is 20.4% (inactive). Further, the values for the inhibition in [3] and in assay [4] were 16.2% (inactive) and -3.81% (inactive), respectively.

On to `Cn1cc(-c2nc3ccccc3[nH]2)c2ccccc21`, for which the viability in [1] was 81% (inactive); in assay [2] (setting [12]) it was 72%; in assay [2] (setting [13]), 62.2%. Further, in assay [2] (H69AR cells + 2 uM doxorubicin), the differential viability (reversal) is -9.86% (inactive). Moreover, the inhibition in [3] was -7.33% (inactive); in [4], -0.63% (inactive).

For `CN1CCCN(C(c2ccccc2)c2ccc(Cl)cc2)CC1` (configuration not stated), the results for the viability in [1], in assay [2] (setting [12]) and in [2] (setting [13]) were 54.3% (inactive), 69.4% and 44.8%, respectively. The differential viability (reversal) in assay [2] (H69AR cells + 2 uM doxorubicin) is -24.5% (inactive).

For `O=c1c2cn[nH]c2nc(SCc2ccc3c(c2)OCCO3)n1-c1ccccc1`, the values for the viability in assay [1], in assay [2] (setting [12]) and in assay [2] (setting [13]) were 74.4% (inactive), 83.9% and 61.7%, respectively. Also, the differential viability (reversal) in [2] (H69AR cells + 2 uM doxorubicin) was -22.2% (inactive). Besides, the inhibition in [3] is 1.45% (inactive); in assay [4] it was -4.44% (inactive).

As to `CCOC(=O)C1=C(Cn2cnc3ccccc32)NC(=O)NC1c1cc(C)ccc1C` (configuration not stated), the viability in [1] is 93.7% (inactive); in assay [2] (setting [12]), 60.1%; in assay [2] (setting [13]), 42.5%. In addition, the differential viability (reversal) in assay [2] (H69AR cells + 2 uM doxorubicin) was -17.6% (inactive). Also, the figures for the inhibition in [3] and in assay [4] were -1.71% (inactive) and 1.43% (inactive), respectively.

On to `CC(NCCC(c1ccccc1)c1ccccc1)c1ccccc1` (configuration not stated), for which the viability was 2.03% (active) in assay [1], 2.41% in assay [2] (setting [12]) and 1.54% in assay [2] (setting [13]). In addition, in assay [2] (H69AR cells + 2 uM doxorubicin), the differential viability (reversal) was -0.87% (inactive). The inhibition was 3.77% (inactive) in assay [3] and -5.67% (inactive) in assay [4].

In the case of `CCn1c(=N)n(CC(O)COc2cccc(C)c2)c2ccccc21` (configuration not stated), the viability in [5] is 69.9% (inactive); in assay [2] (setting [12]) it was 72.3%; in assay [2] (setting [13]), 69.9%. Further, in assay [2] (H69AR cells + 2 uM doxorubicin), the differential viability (reversal) is -2.36% (inactive). Also, the inhibition is 3.55% (inactive) in [3] and -5.08% (inactive) in [4].

For the molecule `CC(C)Cn1c(N)c(C(=O)NCCN2CCOCC2)c2nc3ccccc3nc21`, the viability in [1] is 52.3% (inactive); in [2] (setting [12]) it was 79.3%; in assay [2] (setting [13]), 55.7%. In addition, in assay [2] (H69AR cells + 2 uM doxorubicin), the differential viability (reversal) was -23.6% (inactive). The inhibition is -5.2% (inactive) in [3] and 3.65% (inactive) in [4].

Consider `c1ccc(-n2ncc3c(NCc4cccs4)ncnc32)cc1`, for which the viability in [1] is 79% (inactive); in assay [2] (setting [12]), 52.3%; in [2] (setting [13]), 41.8%. The differential viability (reversal) in assay [2] (H69AR cells + 2 uM doxorubicin) was -10.5% (inactive). The inhibition in [3] was -7.73% (inactive); in assay [4], 2.22% (inactive).

Regarding `O=c1[nH]c2ccccc2n1CCCN1CCN(C(c2ccccc2)c2ccccc2)CC1`, the results for the viability in assay [1], in assay [2] (setting [12]) and in [2] (setting [13]) were 75.3% (inactive), 41.1% and 11.2%, respectively. In addition, the differential viability (reversal) in assay [2] (H69AR cells + 2 uM doxorubicin) was -29.9% (inactive).

Take `Cc1cc2oc(=O)cc(CN3CCCCC3)c2cc1C(C)C`: the results for the viability in [1], in assay [2] (setting [12]) and in assay [2] (setting [13]) were 52.5% (inactive), 51.2% and 52.1%, respectively. Further, the differential viability (reversal) in [2] (H69AR cells + 2 uM doxorubicin) was 0.87% (inactive). The inhibition in [3] was -1.82% (inactive); in assay [4], -2.06% (inactive).

In the case of `Cc1ccc(C2C3CN(C(C)C)CC=C3C(C#N)=C(N)C2(C#N)C#N)cc1` (configuration not stated), the viability in assay [1] is 62.9% (inactive). The inhibition in assay [3] is -6.27% (inactive); in assay [4], 1.43% (inactive).

For the molecule `O=c1c2ccccc2nc(-c2cccc(Cl)c2)n1O`, the figures for the viability in [1], in assay [2] (setting [12]) and in assay [2] (setting [13]) were 84.6% (inactive), 60.1% and 45.9%, respectively. Further, the differential viability (reversal) in [2] (H69AR cells + 2 uM doxorubicin) was -14.1% (inactive). Moreover, the inhibition in assay [3] is -3.68% (inactive); in [4], 0.32% (inactive).

`CC[C@H]1CN2CCc3cc(OC)c(OC)cc3[C@@H]2C[C@@H]1C[C@H]1NCCc2cc(OC)c(OC)cc21`: the figures for the viability in assay [1], in assay [2] (setting [12]) and in [2] (setting [13]) were 11% (active), 13.3% and 23.5%, respectively. Also, the differential viability (reversal) in assay [2] (H69AR cells + 2 uM doxorubicin) was 10.2% (inactive). In addition, the values for the inhibition in [3] and in assay [4] were -1.69% (inactive) and 2.17% (inactive), respectively.

Consider `CC(C)(C)C1CCc2onc(C(=O)Nc3cnn(Cc4ccc(F)cc4)c3)c2C1` (configuration not stated), for which the viability was 32.9% (active) in assay [5], 50.6% in assay [2] (setting [12]) and 32.9% in assay [2] (setting [13]). In assay [2] (H69AR cells + 2 uM doxorubicin), the differential viability (reversal) was -17.6% (inactive). The figures for the inhibition in assay [3] and in assay [4] were 0% (inactive) and 3.02% (inactive), respectively.

Take `CN1CSC2=C(C#N)C(c3cccc(OCc4ccccc4)c3)CC(=O)N2C1` (configuration not stated): the growth inhibition in assay [6] is -5.43% (inactive); in assay [7] it was 20.4% (inactive). Besides, the viability increase in assay [8] is -4.67% (inactive). The viability in assay [9] was 85.7% (inactive); in [10], 88.5% (inactive). In [11], the inhibition was 0.785% (inactive).
